Bioassay records as filed in PubChem BioAssay.
Sfp inh = inhibitors of Bacillus subtilis Sfp phosphopantetheinyl transferase. Biochemical Sfp PPTase activity, qHTS. Potency, µM, inactives show largest response in the series, negative = inhibition, most hits filed as inhibitors. actives 3.5% (n = 310,000);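 also: the enzyme is Sfp with the accession as filed and its product quenches rhodamine fluorescence; potency is read from the fitted curve at half-maximal effect; 0% = enzyme reaction without inhibitor and -100% = no enzyme wells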
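With Hepes-Na pH 7.6 buffer containing 10 mM MgCl2, Sfp (15 nM) modified BHQ-2-YbbR (12.5 uM) using rhodamine-CoA (5 uM). Two reads 30 minutes apart at 525/598 nm yielded each well's rate.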
ALDH1A1 block = inhibitors of human aldehyde dehydrogenase 1A1. P00352. Purified ALDH1A1, NADH fluorescence, propionaldehyde substrate. Potency, µM (series often up to 75.3 µM), for the others: at the highest dose activity, negative = inhibition, usual class: inhibitors. actives 7.3% (n = 220,000). AID 1030; active = well fitted inhibition curve with a large enough effect, not every such curve was filed as active; inconclusive = small, poorly fitted or top-dose-only effect, or another doubt; inactive = no such curve, though single readings can be large or run the other way;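 also: potency is read from the fitted curve at half-maximal effect; plate controls were no enzyme wells and a reference inhibitor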
NPSR antag = neuropeptide S receptor (human) antagonism, cAMP. Q6W5P4. CHO-NPSR cells, cAMP TR-FRET, antagonist mode. Potency, µM (highest dose often 38.3 µM), inactives show at the top dose activity change, negative = inhibition, actives largely listed as inhibitors. actives 1% (n = 220,000). AID 1461; also: potency is read from the fitted curve at half-maximal effect; nearly all actives have a fitted effect of over 50% in size
Target sequence (Q6W5P4 whole entry, looked up): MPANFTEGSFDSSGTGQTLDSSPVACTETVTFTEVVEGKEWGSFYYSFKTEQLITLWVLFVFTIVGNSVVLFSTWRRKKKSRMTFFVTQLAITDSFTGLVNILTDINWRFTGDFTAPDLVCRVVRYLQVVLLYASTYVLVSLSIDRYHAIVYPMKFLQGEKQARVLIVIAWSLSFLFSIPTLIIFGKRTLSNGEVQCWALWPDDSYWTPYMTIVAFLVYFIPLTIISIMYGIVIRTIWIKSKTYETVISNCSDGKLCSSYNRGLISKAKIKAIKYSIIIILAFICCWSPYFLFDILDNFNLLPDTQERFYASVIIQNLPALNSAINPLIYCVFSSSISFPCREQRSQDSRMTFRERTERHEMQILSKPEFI
JMJD2E inh = inhibitors of human JMJD2E histone demethylase; Potency, µM (series often up to 57.1 µM), for inactives: at the top dose activity change, negative = inhibition, actives largely listed as inhibitors; B2RXH2; JMJD2E catalytic domain, FDH-coupled NADH fluorescence (FDH is formaldehyde dehydrogenase); actives 1.6% (n = 230,000); active = well fitted inhibition curve with a large enough effect, not every such curve was filed as active; inconclusive = small, poorly fitted or top-dose-only effect, or another doubt; inactive = no such curve, though single readings can be large or run the other way;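 also: potency is read from the fitted curve at half-maximal effect; 0% = wells with enzyme and -100% = buffer wells without enzyme; nearly all actives have a fitted effect of over 50% in size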
Target sequence (B2RXH2 1-337 limits assumed): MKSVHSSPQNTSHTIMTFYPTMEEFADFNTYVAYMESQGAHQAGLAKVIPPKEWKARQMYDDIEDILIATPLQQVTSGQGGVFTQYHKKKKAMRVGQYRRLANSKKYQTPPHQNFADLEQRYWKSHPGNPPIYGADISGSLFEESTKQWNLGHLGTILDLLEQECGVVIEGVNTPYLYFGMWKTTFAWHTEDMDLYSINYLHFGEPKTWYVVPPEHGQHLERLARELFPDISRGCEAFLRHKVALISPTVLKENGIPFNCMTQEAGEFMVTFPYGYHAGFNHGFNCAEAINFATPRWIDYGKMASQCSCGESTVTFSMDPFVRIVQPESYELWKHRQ
GoLoco inh red = RGS12 GoLoco-Gai1 interaction inhibition; P63096; Gai1:RGS12 GoLoco peptide FP, rhodamine, 10 min; Potency, µM (doses to about 61.6 µM), for the others: at the highest dose activity, negative = inhibition, actives largely listed as inhibitors; actives 0.44% (n = 230,000); active = well fitted inhibition curve with a large enough effect, not every such curve was filed as active; inactive = no such curve, though single readings can be large or run the other way; also: potency is read from the fitted curve at half-maximal effect; nearly all actives have a fitted effect of over 30% in size
Coupling enz = counter-screen for Giardia aldolase inhibitors: coupling enzyme system. coupling enzyme system counterscreen, AmpLite Red fluorescence. activity change, negative = inhibition, % at 58.2 µM, hits read low. actives 0.67% (n = 290,000); in the data active = activity change below about -30%
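Counterscreen of the coupled detection system alone, without aldolase: glyceraldehyde-3-phosphate coupling enzymes plus AmpLite Red readout. Compounds at 57.5 uM final, 10 min RT preincubation, 20 min RT reaction, fluorescence 525/598 nm.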
Numbers without * were called inactive; ? = inconclusive; / = not tested or not shown; [ ] = remark or other dose. Hits are enriched below; roughly 8.5% of the tested compounds scored in any of these assays. Unless noted, calls follow the shape of the dose curve; as a rule, active = well fitted curve in the direction sought with a large enough effect; inconclusive = small, poorly fitted or top-dose-only effect, or another doubt; inactive = no such curve, though single readings can be large; an effect the other way counts as inactive or inconclusive. Unless noted, % is scaled to controls: 0 for no effect and ±100 for the full control effect.

SMILES | Sfp inh | ALDH1A1 block | NPSR antag | JMJD2E inh | GoLoco inh red | Coupling enz
COc1ccc(CCN2C(=O)CC(C(N)=O)SC2=Nc2ccccc2)cc1OC (stereo not drawn) | 4.9% | 14.1µM* | 2.7%[46.1 µM] | -3.3% | -2.1% | -1.7
Cc1ccc2[nH]c(=O)c(CN(CC3CCCO3)S(=O)(=O)c3cccc4nsnc34)cc2c1 (stereo not drawn) | 0.7% | 20µM* | -22.5%[46.1 µM] | 4.9% | 10.2% | -2.0
Cc1ccc(C)c(S(=O)(=O)Nc2ccc3scnc3c2)c1 | -4.9% | 1.78µM* | ? | -0.1% | 10.8% | -45.2*
C[C@H]1Cc2c(COc3ccccc3)nc3c(c2CO1)CN(C(=O)C1CCCCC1)CC3 | 21.6% | -5.6%[13.5 µM] | / | 2.2%[11.4 µM] | -3.7%[14.2 µM] | -0.6
Cc1ccc(C(=O)O[C@H](C(=O)O)[C@@H](OC(=O)c2ccc(C)cc2)C(=O)O)cc1 (tested in a mixture with another compound) | / | -0.6% | 8.6%[46.1 µM] | 0.3% | -6.2% | /
CCOC(=O)c1c(NC(=O)Cc2cccs2)sc(C(=O)NC2CCCC2)c1C | 26.7% | 14.3% | -11.2%[46.1 µM] | 0.5% | 6.8% | 0.5
COc1cccc(CC(NC(C)=O)C(=O)NC2CCN(C(=O)c3ccncc3)CC2)c1OC (stereo not drawn) | 24.1% | / | / | / | / | 0.0
CNCc1ccccc1Sc1cc(O)ccc1O | 22.4µM* | 0.794µM* | -18.7% | ? | 4.47µM* | -29.6
CC1=C(C#N)C(=O)NC(=O)/C1=C\c1ccc(-c2cc(C)c(C)cc2[N+](=O)[O-])o1 | 50.1µM* | ? | -42.3% | 25.1µM* | -0.1% | 1.3
CCOc1ccc2[nH]c(=O)c(CN(Cc3nnnn3Cc3ccco3)C3CCCCC3)cc2c1 | 3.98µM* | ? | -15.2%[46.1 µM] | ? | 149.4% | -22.7
Cc1cccc(N2CCN(c3nc4ccccc4n4cnnc34)CC2)c1C | ? | 63.5% | 2.0%[46.1 µM] | 10.2% | 13.6% | -2.2
CN(C(=O)COC(=O)c1ccccc1Cc1ccccc1)C1CCS(=O)(=O)C1 (stereo not drawn) | 9.2% | / | / | / | / | /
CCCC(NC(=O)CCc1c(C)c2cc3c4c(oc3c(C)c2oc1=O)CCCC4)C(=O)O (stereo not drawn) | 0.5% | / | / | / | / | 0.7
Cc1ccc(S(=O)(=O)Cn2nnnc2C(CC(C)C)N2CCN(C)CC2)cc1 (stereo not drawn) | -17.9% | 1.8% | -16.6% | -8.1% | 7.6% | -3.7
Cc1cccn2c(=O)c(/C=C(\C#N)C(=O)NCc3ccco3)c(N3CCCCC3)nc12 | -20.6% | 14.1µM* | ? | ? | 14.2% | -1.1
Cc1ccc(S(=O)(=O)/C=C/c2ccccc2)cc1 | 10.5% | -3.5% | -2.6% | -4.4% | 2.9% | 3.0
Cn1c(SCC(=O)Nc2ccc3nc(SCC(=O)NC4CC4)sc3c2)nnc1-c1ccccc1 | -0.1% | 10µM* | -10.0% | -1.1% | 4.3% | 4.9
CSc1cccc(NC(=O)c2cc(S(=O)(=O)N3CCc4ccccc43)cn2C)c1 | 10.7% | / | / | / | / | -5.3
CC1=C(CCC(=O)O)c2cc3nc(cc4[nH]c(cc5[nH]c(cc1n2)c(C)c5C(C)O)c(C)c4C(C)O)C(C)=C3CCC(=O)O (stereo not drawn) | -15.7% | -1.3% | / | -0.6% | 12.6µM* | -7.5
Cc1ccc(N2C(=O)C3C4C=CC(CNC(=S)N5CCN(c6cccc(C)c6)C(C)C5)(O4)C3C2=O)cc1 (stereo not drawn) | 20µM* | 1.58µM* | 0.5% | 6.3% | -19.6% | 3.1
O=C1NC(=S)S/C1=C\c1coc2ccccc2c1=O | 2.1% | 8.91µM* | -33.0% | -19.8% | 20.2% | 5.8
c1ccc(Cn2nnc3c(Nc4ccc5c(c4)OCO5)nc(C4CC4)nc32)cc1 | 89.1µM* | 274.5% | 6.9%[46.1 µM] | ? | 10.3% | 1.3
COc1ccc(S(=O)(=O)N2CCN(CC(=O)NC3CCCC3)CC2)cc1 | 2.9% | / | / | / | / | 3.2
Cc1cc(C)cc(CC(Cc2nc3ccccc3[nH]2)c2nc3ccccc3[nH]2)c1 (stereo not drawn) | -26.7% | 2.7% | ? | -1.8% | -10.1% | -4.3
COc1ccccc1CC(NC(C)=O)C(=O)NC1CCN(C(=O)c2ccc(C)cc2)CC1 (stereo not drawn) | 13.7% | / | / | / | / | -0.9
SMILES | Sfp inh | ALDH1A1 block | NPSR antag | JMJD2E inh | GoLoco inh red | Coupling enz
CCc1ccc(S(=O)(=O)NC(=S)Nc2ccccc2)cc1 | 15.8µM* | 31.6µM* | -4.1% | 0.8% | -5.3% | 0.2
NC1=NC(c2cccc(O)c2)n2c(nc3ccccc32)N1 (stereo not drawn) | -6.0% | 4.7% | 6.2%[46.1 µM] | -1.2% | -2.0% | -0.5
O=C(COC(=O)c1cccs1)NCc1ccco1 | -2.9% | 0.5% | -22.2%[7.67 µM] | -1.2% | -0.5% | 3.7
Cc1ccc(CC2S/C(=C(/C#N)C(=O)NCc3ccco3)N(c3ccccc3)C2=O)cc1 (stereo not drawn) | -12.8% | 2.6% | -12.1%[46.1 µM] | -9.8% | 14.9% | 3.4
C[n+]1cc[nH]c1SCC(=O)c1ccc(Cl)cc1 | ? | 18.9µM* | 10.6% | -25.1% | 16.0% | 2.0
COc1ccc(NS(=O)(=O)CC23CCC(CC2=O)C3(C)C)cc1 (stereo not drawn) | 12.9% | 7.94µM* | -8.3%[46.1 µM] | 1.4% | -5.6% | 0.3
CCNC(=O)N1c2ccc(OC)cc2C(C)=CC1(C)C | -18.4% | ? | -12.8%[46.1 µM] | ? | -5.2% | -40.3*
c1ccc(-c2nn[nH]n2)cc1 | 18.7% | / | 11.6% | 5.7% | -1.7% | 1.6
COc1cccc(CNC(=O)Nc2cccs2)c1 | 44.7µM* | ? | -4.9%[46.1 µM] | -20.9% | 23.2% | 2.0
Cc1nc2sc3c(c2c(=O)n1NC(=O)CCBr)CCCC3 | -16.1% | 14.1µM* | -15.1% | 4.4% | 8.6% | 4.5
CCN(CC(=O)NC(=O)NCc1ccco1)Cc1nc2ccccc2c(=O)[nH]1 | 50.1µM* | 10µM* | 1.0%[46.1 µM] | -21.3% | 10.3% | -6.8
CC(C)=C1SC(N2CCCCC2)=NC1=O | 16.7% | -2.6% | -0.5%[46.1 µM] | -5.5% | 6.8% | -1.7
COc1ccccc1NC(=O)CN1CCCCC1 | 19.2% | 19.0% | -9.3%[46.1 µM] | 8.2% | -4.5% | 0.9
Cc1ccc2c(c1C)OC(=O)CC2c1ccccc1 (stereo not drawn) | -11.1% | / | / | / | / | 5.0
Clc1ccccc1Cn1nnc2c(N3CCOCC3)nc(C3CC3)nc21 | -19.5% | 20µM* | -26.9%[46.1 µM] | ? | 4.8% | 3.3
CC(=O)c1ccc(NC(=O)CCSCCC(=O)Nc2ccc(C(C)=O)cc2)cc1 | -1.9% | 39.8µM* | 0.7%[46.1 µM] | -4.6% | 2.0% | 0.9
Cc1ccc(C)c(NC(=O)C(c2ccccc2)N2CCOCC2)c1 (stereo not drawn) | 11.2% | 15.8µM* | 10.9% | 0.7% | 1.1% | 3.1
CCSc1nc2sc3c(c2c2[n+]1CC(CBr)O2)CCCC3 (stereo not drawn) | 50.1µM* | / | -12.5% | ? | -13.0% | 4.2
CCc1cccc2nc3c(c([Si](C)(C)C)c12)Cn1c-3cccc1=O | -20.4% | ? | / | ? | 10.1% | -5.1
NS(=O)(=O)c1ccc(NC(=O)c2ccccc2Cl)cc1 | -2.2% | -4.7% | -2.5%[46.1 µM] | 8.5% | -2.3% | 0.3
COc1cccc(-c2nnc(-c3ccco3)o2)c1 | 5.7% | ? | 3.4% | ? | 3.1% | 3.1
C/C(CCc1ccco1)=N\NC(=O)CNc1cccc2ccccc12 | -17.1% | ? | 20.4% | ? | 14.3% | -54.9*
N#Cc1ccccc1NC(=S)NC(=O)c1cccs1 | 31.6µM* | / | / | / | / | 1.0
O=C(NCc1ccccc1)C12CN(Cc3ccccc3)CC1C(c1ccc([N+](=O)[O-])cc1)=NO2 (stereo not drawn) | 2.7% | ? | -15.6%[46.1 µM] | -0.4% | -11.9% | -2.5
CSc1ccc(NC(=O)NCc2ccccc2)cc1 | 9.8% | / | -2.6%[7.67 µM] | -2.5% | 2.2% | 0.5
